The source of these data is the antibiotic and cytotoxicity screens of Wong et al. (2023).

Molecules are shown by their SMILES. Out of some 39,000 compounds screened, about 3,300 (8.5%) were called active. The sample holds actives, similar compounds and a random draw of the others, so the mix is not that of the screen.

The assay deals with HepG2. The assay is described as follows: cytotoxicity call (relative viability < 0.9). Particulars: 10 µM.
As to `Cc1noc(C)c1S(=O)(=O)N(C)C[C@@H]1OCCCC[C@@H](C)Oc2ccc(NC(=O)Nc3cccc4ccccc34)cc2C(=O)N([C@@H](C)CO)C[C@H]1C`, the cytotoxicity call was “inactive”. With `C[C@@H]1CN([C@H](C)CO)C(=O)c2cccc(NC(=O)c3nc4ccccc4s3)c2O[C@H]1CN(C)C(=O)Nc1ccc(C(F)(F)F)cc1` the entry was “inactive”; with `C[C@@H]1CN([C@@H](C)CO)C(=O)c2cc(NC(=O)Cc3ccccc3)ccc2O[C@@H](C)CCCCO[C@H]1CN(C)Cc1ccncc1`, “inactive”; with `CC[C@@H](C)C(=O)O[C@H]1[C@@H]2CC3=C4CC(=O)O[C@@H](c5ccoc5)[C@]4(C)CC[C@@H]3[C@@](C)(C2=O)[C@@H](CC(=O)OC)C1(C)C`, “inactive”. To `Cc1cn([C@H]2C[C@H](F)[C@@H](CO)O2)c(=O)[nH]c1=O` belongs “inactive”; to `C[C@H](CO)N1C[C@H](C)[C@@H](CN(C)C(=O)Nc2cccc3ccccc23)OCc2cn(nn2)CCCC1=O`, “inactive”. To `Cc1noc(C)c1S(=O)(=O)Nc1ccc2c(c1)C(=O)N([C@@H](C)CO)C[C@H](C)[C@H](CN(C)S(C)(=O)=O)O2` belongs “inactive”; to `Cc1ccc(S(=O)(=O)N(C)C[C@@H]2OCCCC[C@H](C)Oc3ccc(NC(=O)Nc4ccc(F)cc4)cc3C(=O)N([C@@H](C)CO)C[C@H]2C)cc1`, “inactive”; to `C[C@@H]1CCCCO[C@@H](CN(C)C(=O)Nc2cccc3ccccc23)[C@H](C)CN([C@H](C)CO)C(=O)c2cc(NS(=O)(=O)c3ccccc3)ccc2O1`, “active”. Take `C[C@@H]1CCCCO[C@@H](CN(C)Cc2ccncc2)[C@@H](C)CN([C@@H](C)CO)C(=O)c2cc(NC(=O)CCC(F)(F)F)ccc2O1`: the cytotoxicity call is “inactive”. To `Oc1c(I)cc(I)c2cccnc12` belongs “active”; to `COc1cc2c(cc1OC)C(=O)NCC2`, “active”; to `COc1ccc(NC(=O)Nc2cccc3c2O[C@@H](CN(C)Cc2ccc(-c4ccccc4)cc2)[C@H](C)CN([C@H](C)CO)C3=O)cc1`, “active”. In the case of `C[C@H](CO)N1C[C@H](C)[C@@H](CN(C)C(=O)Nc2ccc(C(F)(F)F)cc2)Oc2c(NC(=O)Nc3ccccc3)cccc2C1=O`, the cytotoxicity call is “inactive”. To `CCS(=O)(=O)NCC[C@@H]1CC[C@H](NC(=O)Cc2ccccn2)[C@@H](CO)O1` belongs “inactive”; to `O=C(CCCl)NCCc1ccccc1`, “inactive”.

Turning to `CO[C@@H]1CN(C)C(=O)c2ccc(NS(C)(=O)=O)cc2OC[C@@H](C)N(C(=O)CN(C)C)C[C@@H]1C`, the cytotoxicity call was “inactive”.

With `C[C@@H]1CN([C@H](C)CO)C(=O)c2cc(NS(=O)(=O)c3cccs3)ccc2O[C@H]1CN(C)S(C)(=O)=O`, the cytotoxicity call is “inactive”. With `C[C@H]1CN([C@@H](C)CO)C(=O)c2cc(NC(=O)CCC(F)(F)F)ccc2O[C@H]1CN(C)Cc1ccc(-c2ccccc2)cc1`, the cytotoxicity call is “inactive”. With `C[C@@H]1CN([C@@H](C)CO)C(=O)c2cc(NC(=O)CCCN(C)C)ccc2O[C@@H]1CN(C)Cc1ccncc1` the entry was “inactive”; with `C[C@@H]1CN([C@H](C)CO)C(=O)c2cc(NS(=O)(=O)c3cccs3)ccc2O[C@@H](C)CCCCO[C@@H]1CN(C)Cc1ccc(C(=O)O)cc1`, “inactive”. With `Cc1noc(C)c1NC(=O)Nc1ccc2c(c1)C(=O)N([C@H](C)CO)C[C@H](C)[C@H](CN(C)Cc1ccc(Cl)c(Cl)c1)OCCCC[C@@H](C)O2` the entry was “inactive”; with `CC(CCC(=O)O)C1CCC2C3CCC4CC(O)CCC4(C)C3CCC12C` (configuration not stated), “inactive”. Turning to `C[C@@H]1CCCCO[C@H](CN(C)C(=O)C2CCCCC2)[C@@H](C)CN([C@H](C)CO)C(=O)c2cc(NC(=O)C3CCCCC3)ccc2O1`, the cytotoxicity call was “inactive”. With `NCC1OC(OC2C(N)CC(N)C(OC3OC(CO)C(O)C(N)C3O)C2O)C(N)CC1O` (configuration not stated) the entry was “inactive”. With `C#CC1(OC(C)=O)CCC2C3CCC4=CC(=NO)CCC4C3CCC21CC` (configuration not stated) the entry was “active”; with `COc1ccc(S(=O)(=O)N[C@@H]2CC[C@@H](CC(=O)N3CCC(Cc4ccccc4)CC3)O[C@@H]2CO)cc1`, “inactive”. With `COC(=O)[C@@]12OC[C@]34[C@H]([C@@H](O)[C@@H]1O)[C@@]1(C)CC(=O)C(=O)[C@H](C)[C@@H]1C[C@H]3OC(=O)[C@H](OC(=O)/C=C(\C)C(C)C)[C@@H]24` the entry was “active”; with `Cc1ccc(S(=O)(=O)N2C[C@H](O)COC[C@H]3O[C@@H](CC(=O)N[C@H]4CCN(Cc5ccccc5)C4)CC[C@@H]32)cc1`, “inactive”.

On to `COc1ccc(NC(=O)Nc2ccc3c(c2)C(=O)N([C@@H](C)CO)C[C@H](C)[C@H](CN(C)Cc2ccccc2)OCCCC[C@H](C)O3)cc1`, for which the cytotoxicity call is “inactive”.

For the compound `CC(C)CC(=O)Nc1cncc(-c2ccc3[nH]nc(-c4nc5cncc(-c6cccc(F)c6)c5[nH]4)c3c2)c1`, the cytotoxicity call was “active”. To `C[C@H]1CN([C@@H](C)CO)C(=O)c2cc(NC(=O)Cn3cnnn3)ccc2O[C@@H]1CN(C)S(=O)(=O)c1cn(C)cn1` belongs “inactive”; to `COc1ccc(NC(=O)Nc2ccc3c(c2)C(=O)N([C@@H](C)CO)C[C@H](C)[C@H](CN(C)C(=O)NC2CCCCC2)OCCCC[C@@H](C)O3)cc1`, “inactive”. Turning to `C[C@@H]1CN([C@@H](C)CO)C(=O)c2cc(NC(=O)Cn3cnnn3)ccc2O[C@H]1CN(C)S(=O)(=O)c1cn(C)cn1`, the cytotoxicity call was “inactive”. To `CC(C)(C)Nc1nc(=O)[nH]c(=O)[nH]1` belongs “inactive”. To `CC(C)(C)c1ccc(NC(=O)c2ccc(C(C)(C)C)s2)cc1` belongs “inactive”; to `COc1ccc(S(=O)(=O)N(C)C[C@@H]2Oc3ccc(NS(=O)(=O)c4c(C)noc4C)cc3C(=O)N([C@@H](C)CO)C[C@@H]2C)cc1`, “inactive”. With `C[C@@H]1CCCCO[C@@H](CN(C)Cc2ccc(C(F)(F)F)cc2)[C@H](C)CN([C@H](C)CO)C(=O)c2cc(NC(=O)Nc3ccc4c(c3)OCO4)ccc2O1` the entry was “active”; with `CC(C)CC#Cc1ccc2c(c1)O[C@H](CN(C)C(=O)c1ccccn1)[C@@H](C)CN([C@@H](C)CO)S2(=O)=O`, “inactive”; with `C[C@H]1CN([C@@H](C)CO)C(=O)c2ccccc2-c2ccccc2CO[C@H]1CN(C)C(=O)Nc1ccc(-c2ccccc2)cc1`, “inactive”.

As for `C[C@@H]1CN([C@@H](C)CO)C(=O)c2cc(NC(=O)Nc3ccc(F)cc3)ccc2O[C@@H](C)CCCCO[C@H]1CN(C)S(=O)(=O)c1cccs1`, the cytotoxicity call was “active”. To `C[C@H]1CN([C@@H](C)CO)C(=O)Cc2cc(NC(=O)Nc3ccc4c(c3)OCO4)ccc2O[C@@H]1CN(C)Cc1ccc(Oc2ccccc2)cc1` belongs “inactive”; to `C[C@@H]1CN([C@@H](C)CO)C(=O)Cc2cc(NS(=O)(=O)c3cn(C)cn3)ccc2O[C@@H]1CN(C)S(=O)(=O)c1cccs1`, “inactive”; to `CCCCCCCc1c(C)c(O)cc2c1[nH]c1ccccc12`, “inactive”. To `OCCCn1cnnc1` belongs “inactive”; to `C[C@H]1CN([C@@H](C)CO)C(=O)c2cccc(NC(=O)Nc3cccc4ccccc34)c2O[C@@H]1CN(C)C(=O)Nc1ccccc1`, “inactive”. With `Cn1c(=O)c2c(nc(N3CCCCC3)n2CCN)n(C)c1=O` the entry was “inactive”.
